# Hit rate of the full screen: of about 1,400 compounds, about 100 (7.1%) were called active. The rule behind the calls is not given here. Only a sample is shown. Potency and affinity values are given separately.
# Experiment: Vero cell toxicity, dose response, cytotoxicity control, plate reader, cherry-pick samples (AID 687020);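 note: compounds incubated with cells for three days before luminescence read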
# Conditions: Vero cells toxicity; series mostly up to 19.5 µM; activity change, negative = toxicity: at the top concentration
row,Structure (SMILES),"activity change, negative = toxicity"
1,COc1ccc(-c2cnc3n2CCCCC3)cc1,-10.8% (inactive)
2,CC(=O)N1CCN(C(=O)COC(=O)COc2c(C)cc(C)cc2C)CC1,-0.176% (inactive)
3,Cc1ccc(S(=O)(=O)N2CCOCC2)cc1NC(=O)CN(C)CC(=O)Nc1cccc(F)c1,-8.86% (inactive)
4,COc1cccc(NC(=O)CN(C)C(=O)Cc2ccc3c(c2)OCCO3)c1,-3.6% (inactive)
5,COC(=O)c1cn(C(=O)c2ccc(OC)c(OC)c2)c2ccccc12,-6.84% (inactive)
6,COc1ccc(COC(=O)C2=C(C)NC(=O)NC2c2ccccc2F)cc1 (configuration not stated),-12.5% (inactive)
7,CCCN1CCC(=O)N([C@H](CSc2ccccc2)Cc2ccccc2)CC1,-25.2% (inactive)
8,CCN(CC)C(=O)C1CCN(Cc2ccc(OCc3ccccc3)cc2)CC1,-30.8% (inactive)
9,CC(C)C[C@@H](COc1ccccc1)N1CCN(CCc2ccccc2)CCC1=O,-23.9% (inactive)
10,N#CC[C@H](c1ccccc1)N1CCN(Cc2ccccc2)CCC1=O,-10% (inactive)
11,Cc1noc(C)c1NC(=O)Nc1ccc2c(c1)CC(=O)N([C@@H](C)CO)C[C@H](C)[C@@H](CN(C)C(=O)Nc1ccccc1)O2,6.21% (inactive)
12,CCOc1ccc2[nH]cc(S(=O)(=O)c3ccc(C)cc3)c(=O)c2c1,-24.2% (inactive)
13,O=C(Oc1ccccc1)c1ccccc1C(=O)Oc1ccccc1,-7.5% (inactive)
14,COc1ccc(NC(=O)c2cc3ccccc3cc2O)cc1,6.74% (inactive)
15,COc1ccc(N2CCN(CC(O)COc3ccc(F)cc3)CC2)cc1 (configuration not stated),-1.99% (inactive)
16,Clc1cc(Br)ccc1OCCOCCN1CCCC1,-12.9% (inactive)
17,Clc1cc(Br)ccc1OCCCn1ccnc1,-4.92% (inactive)
18,N#CCc1ccc(NC(=O)c2cc(S(=O)(=O)N3CCOCC3)ccc2Cl)cc1,4.07% (inactive)
19,COc1ccc(-c2cc(N3C(=O)Nc4ccccc4N3O)n[nH]2)cc1OC,-3.7% (inactive)
20,CCNC(=O)N(C)C[C@H]1N[C@@](CC)(C(=O)OC)[C@H]2C(=O)N(Cc3ccccc3)C(=O)[C@@H]12,3.78% (inactive)
21,Cc1ccccc1N1Cc2ccccc2C1=O,-17.1% (inactive)

row,Structure (SMILES),"activity change, negative = toxicity"
1,CN1CCN(S(=O)(=O)c2cccs2)CC1,-29.2% (inactive)
2,O=C(NCc1ccc(Cl)c(Cl)c1)c1cc(C2CCCCN2C(=O)OCCF)on1 (configuration not stated),-31.1% (inactive)
3,COC(=O)N1CCCCC1c1cc(C(=O)Nc2ccccc2Cl)no1 (configuration not stated),-0.256% (inactive)
4,Cc1ccc(F)cc1C(=O)N1CCCCC1c1cc(C(=O)NC(C)C)no1 (configuration not stated),-4.27% (inactive)
5,COc1ccc(S(=O)(=O)N2CCCCC2c2cc(C(=O)Nc3ccccc3)no2)cc1 (configuration not stated),-19.9% (inactive)
6,Cc1ccc(NC(=O)C2CCN(S(C)(=O)=O)CC2)cc1Cl,-5.63% (inactive)
7,C[C@H](NC(=O)[C@H]1[C@H](CO)[C@H]2Cn3c(cccc3=O)[C@@H]1N2Cc1cccnc1)c1ccccc1,-1.47% [at 21 µM] (inactive)
8,CC(C)(C(=O)N1CCC1(C)C(=O)Nc1ccccc1Br)c1ccccc1 (configuration not stated),-3.5% (inactive)
9,Cc1c(C(=O)NCc2ccc(C#N)cc2)sc(=O)n1Cc1ccccn1,-13.9% (inactive)
10,COc1ccc2oc(C(=O)OC(C)C(=O)N3CCC(C)CC3)c(C)c2c1 (configuration not stated),0.402% (inactive)
11,Cc1ccc2oc(C(=O)N(Cc3ccncc3)CC3CCCO3)c(C)c2c1 (configuration not stated),-16.3% (inactive)
12,Cc1ccc(S(=O)(=O)Nc2ccc(O)c3ncccc23)cc1,-6.4% (inactive)
13,COCCNC(=O)C1CCC(CNS(=O)(=O)c2ccc(F)cc2)CC1 (configuration not stated),-5.15% (inactive)
14,CCCC(=O)Nc1ccc2nn(-c3ccc(OC)cc3)nc2c1,-10.6% (inactive)
15,COc1cc(C(=O)OCCCN2CCOCC2)cc(OC)c1OC,-18.3% (inactive)
16,CCN(CC)S(=O)(=O)c1cccc(C(=O)NCC2(N3CCOCC3)CCCCC2)c1,-17.2% (inactive)
17,CC(C)C[C@@H](CN1C(=O)C(=O)NC[C@@H]1CC(C)C)NC(=O)Cc1ccccc1,4.94% (inactive)
18,CCNC(=O)C[C@H]1CC[C@H]2[C@@H](COC[C@H](O)CN2Cc2ccc(Cl)c(Cl)c2)O1,-2.49% (inactive)
19,Cc1cccc(C)c1NC(=O)C1(C)CSCC(=O)N1Cc1cccc(C(F)(F)F)c1 (configuration not stated),-8.41% (inactive)
20,C=Cc1ccc(Cn2c(C)c(C(=O)NCc3cccc(C(F)(F)F)c3)sc2=O)cc1,-26.8% (inactive)
21,CC(=O)Nc1ccc(OCCCN2CCC(C(O)(c3ccccc3)c3ccccc3)CC2)cc1,10.1% (inactive)

row,Structure (SMILES),"activity change, negative = toxicity"
1,O=C(Nc1ccc(F)cc1)C1CCCN(S(=O)(=O)c2ccc3[nH]c(=O)ccc3c2)C1 (configuration not stated),-8.71% (inactive)
2,Cc1ccc(NC(=O)CN2CCC(NC(=O)c3cccc(F)c3)CC2)cc1C,-3.05% (inactive)
3,Cc1ccc(NC(=O)C2(c3cccs3)CCOCC2)cc1C,-2.5% (inactive)
4,Nc1nc2c(ncn2[C@@H]2O[C@H](CNCc3ccc(F)c(N4CCOCC4)c3)[C@@H](O)[C@H]2O)c(=O)[nH]1,2.14% (inactive)
5,CC1(c2nnnn2Cc2ccccc2)CCC(=O)N1CCCn1ccnc1 (configuration not stated),-8.16% (inactive)
6,COc1ccc(NC(=O)CN(C)C(=O)CC2CCCC2)cc1,0.376% (inactive)
7,COC(=O)c1c(-c2ccc(OC)cc2)sc2cc3c(cc12)OCO3,-14.3% (inactive)
8,CC1CCN(C(=O)COC(=O)CNC(=O)c2ccccc2F)CC1,0.091% (inactive)
9,Nc1sc(-c2ccccc2)cc1C(=O)NCCN1CCOCC1,0.888% (inactive)
10,COc1ccc(-c2nc(CN3CCC(C(=O)N4CCOCC4)CC3)c(C)o2)c(OC)c1,-7.68% (inactive)
11,O=C(NCC1CCCCC1)[C@H]1[C@H](CO)[C@H]2Cn3c(cccc3=O)[C@@H]1N2CCc1ccccc1,-0.486% (inactive)
12,O=C(c1cccnc1)N1CC2(C1)[C@H](c1ccccc1)[C@@H](CO)N2Cc1ccccc1,7.05% [at 21 µM] (inactive)
13,CN(C)CC#Cc1ccc([C@H]2[C@@H](CO)N(C(=O)C3CCC3)[C@H]2C#N)cc1,3.64% (inactive)
14,COC(=O)[C@H]1CN(C(=O)c2ccccc2)C(=O)N1,-14.5% (inactive)
15,COc1cc2cc(CCCOC(=O)CCCC(=O)O)oc(=O)c2cc1OC,-0.875% (inactive)
16,O=C(CCNC(=O)OCC1c2ccccc2-c2ccccc21)NOCc1ccccc1,-6.13% (inactive)
17,Cc1cccc(C)c1OCC(=O)NNC(=O)CCCn1c(=O)oc2ccccc21,-12.1% (inactive)
18,CC(=O)NCCC(=O)Nc1cc(S(=O)(=O)N2CCCCC2)ccc1N1CCN(C)CC1,-11.7% (inactive)
19,C[C@@H]1CCCCO[C@@H](CN(C)C(=O)Cc2ccccc2)[C@H](C)CN([C@H](C)CO)C(=O)c2cc(NS(=O)(=O)c3ccc(Cl)cc3)ccc2O1,1.92% (inactive)
20,CN(C)c1ccc2c(c1)[C@H]1C[C@@H](CC(=O)NCc3ccc(Oc4ccccc4)cc3)O[C@H](CO)[C@H]1O2,-2.12% (inactive)
